{"source": "PubChem BioAssay AID743326", "about": "(National Center for Advancing Translational Sciences (NCATS), 2014)", "note": "A number with no mark means an inactive call. Active and inactive are the calls of the source. Calls follow the shape of the full dose curve.", "data": [{"experiment": "qHTS profiling of Chloroquine Analogs as inhibitors of Plasmodium falciparum (DD2) proliferation", "details": "Potency: Plasmodium falciparum Dd2 proliferation inhibition; series mostly up to 28.7 µM; activity change, negative = inhibition: at the top concentration", "source_text": "Plasmodium falciparum is a virulent malarial parasite that kills 1-2 million people worldwide each year. Transmitted by mosquitoes, the sporozoite form of the parasite enters the blood stream to infect hepatocytes, where they become merozoites that infect red blood cells (erythrocytes). Within erythrocytes, merozoites begin a […] cycle of growth and division, after which the parasite is released to infect new red blood cells. Gametocytes, which form within erythrocytes as well, circulate in the bloodstream and are ingested by the mosquito, thereby completing the life cycle. To profile malarial isolates for differential chemical responses and to identify inhibitors of malarial growth, an assay that measures P. falciparum growth and replication within erythrocytes was employed. This assay uses a DNA binding fluorescent dye (SYBR Green) to detect parasite DNA following cell lysis. Because mature erythrocytes lack DNA, only Plasmodium-derived DNA is detected.\nThe SYBR Green viability assay was adapted from a method described previously (Plouffe et al., 2008). For screening 3 ul culture medium was dispensed into 1536 well black clear bottom plates (Aurora Biotechnologies) using a Multidrop Combi (Thermo Fisher Scientific Inc.), 23 nL compounds in DMSO were added by a pin tool (Kalypsys), and 5 ul of erythrocytes infected with P. falciparum (0.3% parasitemia, 2.5% hematocrit final concentration) were added. The plates were incubated at 37 C in a humidified incubator in 5% CO2 for 72 h, and 2 ul lysis buffer (20 mM Tris HCl, 10 mM EDTA, 0.16% saponin, 1.6% triton X, 10X SYBR Green I supplied as 10,000X […] by Invitrogen) was added to each well. The plates were mixed for 25 sec with gentle shaking and incubated overnight at room temperature in the dark. The following morning, fluorescence intensity at 485(14) nm excitation and 535(25) nm emission wavelengths was measured on an EnVision (Perkin Elmer) plate reader. Plate reads were normalized relative to the control inhibitor (0.29 uM artemisinin) and vehicle (DMSO) wells present on each plate and then corrected by an algorithm using vehicle-only control plates at the beginning and end of the compound plate stack.", "values": [{"smiles": "CNC(=O)c1cc(Oc2ccc(NC(=O)Nc3ccc(Cl)c(C(F)(F)F)c3)cc2)ccn1", "activity change, negative = inhibition": "183%"}, {"smiles": "Cn1cncc1[C@@](N)(c1ccc(Cl)cc1)c1ccc2c(c1)c(-c1cccc(Cl)c1)cc(=O)n2C", "activity change, negative = inhibition": "193%"}, {"smiles": "C[N+]1(C)CCC(=C(c2ccccc2)c2ccccc2)CC1", "activity change, negative = inhibition": "-90.3% [at 14.2 µM]"}, {"smiles": "CN1CCN(CCCN2c3ccccc3Sc3ccc(S(=O)(=O)N(C)C)cc32)CC1", "Potency": "1140 nM (active)"}, {"smiles": "CCN(CC)CCOCCOC(=O)C(CC)(CC)c1ccccc1", "activity change, negative = inhibition": "-57.6%"}, {"smiles": "C[C@H](N)CN1CCc2ccc(Br)cc21", "Potency": "1880 nM (active)"}, {"smiles": "O=C1C(=O)c2ccccc2C(O)=C1C1CCC(c2ccc(Cl)cc2)CC1", "note": "(configuration not stated)", "activity change, negative = inhibition": "-99.4%"}, {"smiles": "CC(=O)N(O)CCCP(=O)(O)O", "activity change, negative = inhibition": "-91.8%"}, {"smiles": "Cc1nc2c(C#N)cccc2n1-c1ccc(C(=O)NC2CC2)s1", "activity change, negative = inhibition": "179%"}, {"smiles": "NC(=NCc1ccccc1)NC(=O)c1nc(Cl)c(N)nc1N", "activity change, negative = inhibition": "-94.1%"}, {"smiles": "CCCCCCCCCCOc1cc2c(=O)c(C(=O)OCC)c[nH]c2cc1OCC", "activity change, negative = inhibition": "-98.2%"}, {"smiles": "CCOc1ccc(F)cc1C1(O)C(N)=Nc2ccc(Cl)cc21", "note": "(configuration not stated)", "Potency": "66.8 nM (active)"}, {"smiles": "CCCC[C@@H]1C[C@@H](C(=O)NC([C@H](C)Cl)[C@H]2O[C@H](S)[C@H](O)[C@@H](O)[C@@H]2O)N(C)C1", "note": "(some centres not stated)", "activity change, negative = inhibition": "-73.3%"}, {"smiles": "CNCCCCOc1ccccc1Cc1ccccc1", "activity change, negative = inhibition": "206%"}, {"smiles": "Cc1cccc(C)c1OCC(=O)N[C@@H](Cc1ccccc1)[C@@H](O)C[C@H](Cc1ccccc1)NC(=O)[C@H](C(C)C)N1CCCNC1=O", "activity change, negative = inhibition": "-98.3%"}, {"smiles": "COC(=O)C1C2CC3c4[nH]c5cc(OC)ccc5c4CCN3CC2CC(OC(=O)c2cc(OC)c(OC)c(OC)c2)C1OC", "note": "(configuration not stated)", "activity change, negative = inhibition": "196% [at 57.5 µM]"}, {"smiles": "O=C(Nc1ccc(Cl)cc1)Nc1ccc(Cl)c(Cl)c1", "activity change, negative = inhibition": "176%"}, {"smiles": "Clc1ccc(COC(Cn2ccnc2)c2ccc(Cl)cc2Cl)c(Cl)c1", "note": "(configuration not stated)", "activity change, negative = inhibition": "-98.7% [at 14.2 µM]"}, {"smiles": "C[C@@H]1[C@@H](C(=O)C[C@H]2O[C@@H]3O[C@]4(C)CC[C@@H]5[C@H](C)CC[C@@H]([C@H]2C)[C@@]35OO4)O[C@@H]2O[C@]3(C)CC[C@H]4[C@H](C)CC[C@@H]1[C@@]24OO3", "Potency": "1.3 nM (active)"}, {"smiles": "COc1cc2c(Nc3ccc(NC(=O)c4ccccc4)cc3)ncnc2cc1OCCCN1CCOCC1", "Potency": "749 nM (active)"}, {"smiles": "CC(C)(C)c1cc(O)c(CN)c(C(C)(C)C)c1", "activity change, negative = inhibition": "180%"}, {"smiles": "O=C(C[C@@H]1NCCC[C@@H]1O)Cn1cnc2ccccc2c1=O", "activity change, negative = inhibition": "-101%"}, {"smiles": "CC(=O)O[C@@]12CO[C@@H]1C[C@H](O)[C@@]1(C)C(=O)[C@H](O)C3=C(C)[C@@H](OC(=O)[C@H](O)[C@@H](NC(=O)OC(C)(C)C)c4ccccc4)C[C@@](O)([C@@H](OC(=O)c4ccccc4)[C@H]21)C3(C)C", "activity change, negative = inhibition": "-97.1%"}, {"smiles": "C=CC(C)=C[C@@]1(C)SC(=O)C(C)=C1O", "activity change, negative = inhibition": "0.0824%"}, {"smiles": "O[C@H](c1cc(C(F)(F)F)nc2c(C(F)(F)F)cccc12)[C@H]1CCCCN1", "activity change, negative = inhibition": "192% [at 14.2 µM]"}, {"smiles": "CCCC(=O)O[C@]1(C(=O)CCl)[C@H](C)C[C@@H]2[C@H]3CCC4=CC(=O)C=C[C@]4(C)[C@@]3(F)C(=O)C[C@@]21C", "activity change, negative = inhibition": "173%"}, {"smiles": "CCN(CC)CCOc1ccc2c(=O)c3ccc(Cl)cc3n(CCN(CC)CC)c2c1", "Potency": "1330 nM (active)"}, {"smiles": "C=CCON=C(C[C@H]1O[C@@H]2O[C@]3(C)CC[C@@H]4[C@H](C)CC[C@@H]([C@H]1C)[C@@]24OO3)[C@H]1O[C@@H]2O[C@]3(C)CC[C@H]4[C@H](C)CC[C@@H]([C@@H]1C)[C@@]24OO3", "activity change, negative = inhibition": "197%"}, {"smiles": "O=C(O)c1cn(C2CC2)c2cc(N3CCNCC3)c(F)cc2c1=O", "activity change, negative = inhibition": "-13.3%"}, {"smiles": "COc1ncnc(NS(=O)(=O)c2ccc(N)cc2)c1OC", "Potency": "1880 nM (active)"}, {"smiles": "CCCCN(CCCC)CC(O)c1cc(Cl)cc2c1-c1ccc(Cl)cc1C2=Cc1ccc(Cl)cc1", "note": "(configuration not stated)", "activity change, negative = inhibition": "164%"}, {"smiles": "COc1cc(C=CC(=O)CC(=O)C=Cc2ccc(O)c(OC)c2)ccc1O", "Potency": "5300 nM (active)"}, {"smiles": "C[C@H]1[C@@H](CCC(=O)Nc2ccc(F)cc2)O[C@@H]2O[C@]3(C)CC[C@@H]4[C@H](C)CC[C@@H]1[C@@]24OO3", "activity change, negative = inhibition": "203%"}, {"smiles": "CCOc1ccccc1O[C@H](c1ccccc1)[C@H]1CNCCO1", "activity change, negative = inhibition": "201%"}, {"smiles": "Cc1cccc(C)c1OCC(N)C(C)C", "note": "(configuration not stated)", "Potency": "5950 nM (active)"}, {"smiles": "C[C@@H]1[C@@H](CC(C[C@H]2O[C@@H]3O[C@]4(C)CC[C@@H]5[C@H](C)CC[C@@H]([C@H]2C)[C@@]35OO4)C[S+](=O)([O-])c2ccc(COC(=O)N(C)C)cc2)O[C@@H]2O[C@]3(C)CC[C@H]4[C@H](C)CC[C@@H]1[C@@]24OO3", "note": "(some centres not stated)", "activity change, negative = inhibition": "-102%"}, {"smiles": "Cc1oncc1C(=O)Nc1ccc(C(F)(F)F)cc1", "activity change, negative = inhibition": "-19.1%"}]}]}
